# Values joined by “and” are separate entries in the source; they are usually repeats but may differ in a detail not shown here. Equal entries are not always repeated. Results filed as inconclusive are left out. Where a structure was tested more than once in an assay, its records may differ in their call. Active and inactive are the calls of the source. How the source made its calls, unless noted: active means hit-call score of the fitted dose curve at least 0.9, where 1 is the maximum; inactive means score below 0.9.
# Columns and labels:
# [1] = target: Estrogen-related receptor gamma (Homo sapiens) (UniProt P62508); experiment: ATG_ERRg_TRANS: Attagene TRANS-FACTORIAL HepG2 Assay for human Estrogen-Related Receptor gamma (ERRg) (AID 2282977; active means hit-call score of the fitted dose curve at least 0.9, where 1 is the maximum;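 further: hits increase reporter signal over DMSO so potencies reflect activators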); settings: HepG2 Attagene TRANS reporter, ERRg transactivation
# Procedure, shortened: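 HepG2 cells transiently transfected with multiplexed GAL4-UAS reporter units and chimeric NR-Gal4 constructs were exposed to test chemicals for 24 h. Reporter mRNA was measured by RT-PCR, 6-FAM primer extension, HpaI digestion and capillary electrophoresis; gain-of-signal versus DMSO.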
# [2] = target: Oxysterols receptor LXR-alpha (Homo sapiens) (UniProt Q13133); experiment: ATG_LXRa_TRANS: Attagene TRANS-FACTORIAL HepG2 Assay for human Liver X Receptor alpha (LXRa) (AID 2282980; active means hit-call score of the fitted dose curve at least 0.9, where 1 is the maximum); settings: HepG2 Attagene TRANS reporter, LXRa transactivation
# Procedure, shortened: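 Chemical-induced reporter mRNA measured by RT-PCR with fluorescent labelling and capillary electrophoresis after 24 h dosing of transiently transfected HepG2 cells expressing exogenous NR-Gal4 chimeras; increases scored against DMSO baseline.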
# [3] = target: Oxysterols receptor LXR-beta (Homo sapiens) (UniProt P55055); experiment: ATG_LXRb_TRANS: Attagene TRANS-FACTORIAL HepG2 Assay for human Liver X Receptor beta (LXRb) (AID 2282981; active means hit-call score of the fitted dose curve at least 0.9, where 1 is the maximum); settings: HepG2 Attagene TRANS GAL4-LXRb reporter, mRNA
# Procedure, shortened: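 HepG2 cells transiently transfected with multiple reporter transcription units carrying chimeric NR-Gal4 proteins acting on GAL4-UAS reporters; compound exposure 24 h. Reporter mRNA quantified by RT-PCR, 6-FAM labelling, HpaI digestion and capillary electrophoresis; gain of signal versus DMSO.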
# [4] = ATG_M_06_TRANS: Attagene TRANS-FACTORIAL HepG2 Assay for M06 Transcription Factor (Internal Marker) (AID 2282983; active means hit-call score of the fitted dose curve at least 0.9, where 1 is the maximum;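 further: reporter transcript level by RT-PCR then capillary electrophoresis fluorescence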); settings: HepG2 Attagene TRANS M06 internal marker reporter
# Procedure, shortened: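 Cells: HepG2, transient multi-reporter transfection. Exposure: 24 h. Detection: RT-PCR, 6-FAM labelling, HpaI digestion (2 h, 37 °C), capillary electrophoresis. Baseline: DMSO.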
# [5] = target: Nuclear receptor subfamily 4 group A member 2 (Homo sapiens) (UniProt P43354); experiment: ATG_NURR1_TRANS: Attagene TRANS-FACTORIAL HepG2 Assay for human Nuclear Receptor Related Protein 1 (NURR1) (AID 2282985; active means hit-call score of the fitted dose curve at least 0.9, where 1 is the maximum); settings: HepG2 Attagene TRANS reporter, mRNA readout
# Procedure, shortened: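 HepG2 cells transiently transfected with GAL4-UAS reporter units and chimeric NR-Gal4 constructs; chemical exposure 24 h. Reporter mRNA quantified by RT-PCR, fluorescent labelling and capillary electrophoresis; gain of signal fitted relative to DMSO baseline.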
# [6] = target: Transcriptional activator Myb (Homo sapiens) (UniProt P10242); experiment: ATG_Myb_CIS: Attagene CIS-FACTORIAL HepG2 Assay for human Myeloblastosis (Myb) Proto-Oncogene Transcription Factor (AID 2282986); settings: HepG2 Attagene CIS-FACTORIAL Myb reporter transcription; actives raise or lower the signal
# Procedure, shortened: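 Steps: transfect HepG2 with cis-regulated reporter units; dose with chemical for 24 h; isolate RNA, reverse-transcribe, PCR-amplify and FAM-label reporter sequences; digest with HpaI; resolve by capillary electrophoresis. Activity fitted in both directions relative to DMSO.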
# [7] = target: Nuclear respiratory factor 1 (Homo sapiens) (UniProt Q16656); experiment: ATG_NRF1_CIS: Attagene CIS-FACTORIAL HepG2 Assay for human Nuclear Respiratory Factor 1 (NRF1) Orphan Gene (AID 2282987); settings: HepG2 NRF1 cis-element reporter, Attagene multiplex; actives raise or lower the signal
# Procedure, shortened: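 Fluorescence intensity of labelled reporter cDNA fragments, resolved by capillary electrophoresis, served as readout for NRF1 cis-element activity. Transiently transfected HepG2 cells were dosed for 24 hours; activity in either direction was fitted against DMSO negative control.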
# [8] = ATG_NFI_CIS: Attagene CIS-FACTORIAL HepG2 Assay for human Nuclear Factor I (NFI) (AID 2282989); settings: HepG2 cis-regulatory reporter, NFI response element transcription; actives raise or lower the signal
# Procedure, shortened: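 HepG2 cells transiently transfected with cis-element-driven multiplexed reporter transcription units, dosed for 24 h. Reporter mRNA quantified by RT-PCR, fluorescent labelling, HpaI digestion and capillary electrophoresis; bidirectional fit versus DMSO baseline.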
# [9] = target: Myc proto-oncogene protein (Homo sapiens) (UniProt P01106); experiment: ATG_Myc_CIS: Attagene CIS-FACTORIAL HepG2 Assay for human Myelocytomatosis (Myc) Proto-Oncogene Transcription Factor (AID 2282990); settings: HepG2, Attagene cis-reporter transcription factor activity; actives raise or lower the signal
# Procedure, shortened: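 HepG2 cells transiently transfected with multiple cis-promoter-driven reporter transcription units, so endogenous TF activity is read. After 24 h compound exposure, reporter mRNA was quantified by RT-PCR, 6-FAM labelling, HpaI digestion and capillary electrophoresis; bidirectional fit versus DMSO.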
# [10] = ATG_NF_kB_CIS: Attagene CIS-FACTORIAL HepG2 Assay for human Nuclear Factor Kappa B (NF-kB) (AID 2282991); settings: HepG2 Attagene cis-factorial NF-kB reporter mRNA; actives raise or lower the signal
# Procedure, shortened: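 Endogenous transcription factor activity in HepG2 was captured via cis-regulated reporter constructs; after 24 h dosing, reporter mRNA was reverse-transcribed, amplified, fluorescently labelled and sized by capillary electrophoresis, with activity fitted bidirectionally relative to DMSO.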
# [11] = ATG_NRF2_ARE_CIS: Attagene CIS-FACTORIAL HepG2 Assay for human Nuclear Factor Erythroid 2 Related Factor 2 (NFR2) response to Antioxidant Response Elements (ARE) (AID 2282992); settings: HepG2 Attagene ARE/NRF2 reporter, transcription factor activity; actives raise or lower the signal;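 on AC50: reporter mRNA level measured by RT-PCR and capillary electrophoresis fluorescence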
# Procedure, shortened: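 HepG2 cells transiently transfected with multiplexed cis-element reporter constructs, 24 h after chemical dosing; reporter mRNA quantified by RT-PCR, fluorescent primer extension, HpaI digestion and capillary electrophoresis. Bidirectional fit relative to DMSO.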
# [12] = ATG_Oct_MLP_CIS: Attagene CIS-FACTORIAL HepG2 Assay for human Octamer-Binding Transcription Factor (Oct) (AID 2282993); settings: HepG2 Attagene cis-factorial Oct reporter, mRNA; actives raise or lower the signal
# Procedure, shortened: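 HepG2 cells transiently transfected with cis-promoter-driven multiplexed reporter transcription units, dosed for 24 h. Reporter mRNA quantified by RT-PCR, fluorescent labelling, HpaI digestion and capillary electrophoresis; bidirectional fits versus DMSO baseline.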
# [13] = target: Cellular tumor antigen p53 (Homo sapiens) (UniProt P04637); experiment: ATG_p53_CIS: Attagene CIS-FACTORIAL HepG2 Assay for human p53 Transcription Factor (AID 2282994); settings: HepG2 p53 cis-element reporter, Attagene mRNA; actives raise or lower the signal
# Procedure, shortened: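 HepG2 cells transiently transfected with cis-regulated multiple reporter transcription units, dosed 24 h. Reporter mRNA measured by RT-PCR, 6-FAM primer extension, HpaI digestion and capillary electrophoresis; bidirectional fit relative to DMSO.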
# [14] = target: Glucocorticoid receptor (Homo sapiens) (UniProt P04150); experiment: ATG_GR_TRANS: Attagene TRANS-FACTORIAL HepG2 Assay for human Glucocorticoid Receptor (GR) (AID 2282978; active means hit-call score of the fitted dose curve at least 0.9, where 1 is the maximum;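 further: activators score as hits since higher reporter transcript over DMSO is fitted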); settings: HepG2 Attagene TRANS GR reporter, mRNA transcription
# Procedure, shortened: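 In this trans-factorial format, exogenous NR-GAL4 chimeric proteins in transfected HepG2 cells regulate GAL4-UAS reporter transcription. After 24 h treatment, reporter mRNA induction relative to DMSO is read by RT-PCR and capillary electrophoresis.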
# [15] = target: Bile acid receptor (Homo sapiens) (UniProt Q96RI1); experiment: ATG_FXR_TRANS: Attagene TRANS-FACTORIAL HepG2 Assay for Farnesoid X Receptor (FXR) (AID 2282979; active means hit-call score of the fitted dose curve at least 0.9, where 1 is the maximum;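 further: hits raise reporter mRNA above DMSO so AC50 marks FXR activation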); settings: HepG2 Attagene TRANS FXR-GAL4 reporter transcription
# Procedure, shortened: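 Reporter transcripts from transfected HepG2 cells were measured 24 h after dosing, using RT-PCR with capillary electrophoresis of 6-FAM-labelled fragments. The read-out reflects activity of exogenous FXR-Gal4 chimera on GAL4-UAS units, with induction relative to DMSO.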
# [16] = ATG_M_32_TRANS: Attagene TRANS-FACTORIAL HepG2 Assay for M32 Transcription Factor (Internal Marker) (AID 2282984; active means hit-call score of the fitted dose curve at least 0.9, where 1 is the maximum;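 further: transcript level of a background control reporter unit measured by RT-PCR and capillary electrophoresis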); settings: HepG2 Attagene TRANS M32 internal marker reporter
# Procedure, shortened: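 HepG2 cells transiently transfected with multiple GAL4-UAS reporter transcription units, dosed for 24 hours; reporter mRNA quantified by RT-PCR, 6-FAM primer extension, HpaI digestion and capillary electrophoresis. Gain-of-signal fitted versus DMSO baseline; internal background-control marker.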
# [17] = target: Hepatocyte nuclear factor 4-alpha (Homo sapiens) (UniProt P41235); experiment: ATG_HNF4a_TRANS: Attagene TRANS-FACTORIAL HepG2 Assay for human Hepatocyte Nuclear Factor 4 alpha (HNF4a) (AID 2282982; active means hit-call score of the fitted dose curve at least 0.9, where 1 is the maximum); settings: HepG2 HNF4a transactivation reporter, mRNA readout
# Procedure, shortened: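 HepG2 cells transiently transfected with multiplexed GAL4-UAS reporter units responsive to chimeric NR-GAL4 proteins; compound exposure 24 h. Reporter mRNA quantified by RT-PCR, 6-FAM labelling, HpaI digestion and capillary electrophoresis; gain of signal versus DMSO baseline.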
# [18] = BSK_3C_uPAR: BioMAP Diversity Plus: 3C Assay for Urokinase-type plasminogen activator receptor (uPAR) Biomarker Activity (AID 2282998); settings: BioMAP 3C HUVEC, uPAR biomarker ELISA; actives raise or lower the signal
# Procedure, shortened: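 Human umbilical vein endothelial primary cells were exposed to test chemical for 24 h. Cell-surface uPAR was then quantified by ELISA, and responses were fitted bidirectionally against DMSO as negative control and baseline.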
# [19] = BSK_3C_VCAM1: BioMAP Diversity Plus: 3C Assay for Vascular cell adhesion molecule 1 (VCAM1) Biomarker Activity (AID 2282999); settings: BioMAP 3C HUVEC, VCAM1 ELISA, cytokine-stimulated; actives raise or lower the signal
# Procedure, shortened: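 Human umbilical vein endothelial cells were dosed with compound for 24 h, after which cell-surface VCAM-1 was quantified by ELISA. Bidirectional curve fitting used DMSO as negative control and activity baseline.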
# Glucocorticoid receptor (Homo sapiens), sequence (P04150 whole entry, looked up, the tested form may be a part): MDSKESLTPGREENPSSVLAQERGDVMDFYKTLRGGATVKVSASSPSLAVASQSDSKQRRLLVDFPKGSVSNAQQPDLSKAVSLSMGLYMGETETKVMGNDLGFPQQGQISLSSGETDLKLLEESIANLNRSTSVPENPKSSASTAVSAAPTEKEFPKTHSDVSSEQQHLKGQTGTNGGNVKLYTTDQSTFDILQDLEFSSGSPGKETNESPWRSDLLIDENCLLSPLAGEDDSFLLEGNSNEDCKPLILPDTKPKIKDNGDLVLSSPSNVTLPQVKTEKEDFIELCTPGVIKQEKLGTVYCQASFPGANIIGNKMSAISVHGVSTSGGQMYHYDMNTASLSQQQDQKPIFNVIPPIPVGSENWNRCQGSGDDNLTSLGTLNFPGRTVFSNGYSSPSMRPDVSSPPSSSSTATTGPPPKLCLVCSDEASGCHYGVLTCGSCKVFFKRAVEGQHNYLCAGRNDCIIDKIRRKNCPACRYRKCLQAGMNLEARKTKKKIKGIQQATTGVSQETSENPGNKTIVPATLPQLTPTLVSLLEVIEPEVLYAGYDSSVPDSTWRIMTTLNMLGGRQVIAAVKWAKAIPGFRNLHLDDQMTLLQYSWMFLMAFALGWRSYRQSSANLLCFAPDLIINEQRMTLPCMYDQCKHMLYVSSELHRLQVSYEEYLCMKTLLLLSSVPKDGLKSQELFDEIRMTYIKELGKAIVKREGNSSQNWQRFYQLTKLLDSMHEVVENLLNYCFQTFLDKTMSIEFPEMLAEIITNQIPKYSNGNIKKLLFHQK
# Cellular tumor antigen p53 (Homo sapiens), sequence (P04637 whole entry, looked up): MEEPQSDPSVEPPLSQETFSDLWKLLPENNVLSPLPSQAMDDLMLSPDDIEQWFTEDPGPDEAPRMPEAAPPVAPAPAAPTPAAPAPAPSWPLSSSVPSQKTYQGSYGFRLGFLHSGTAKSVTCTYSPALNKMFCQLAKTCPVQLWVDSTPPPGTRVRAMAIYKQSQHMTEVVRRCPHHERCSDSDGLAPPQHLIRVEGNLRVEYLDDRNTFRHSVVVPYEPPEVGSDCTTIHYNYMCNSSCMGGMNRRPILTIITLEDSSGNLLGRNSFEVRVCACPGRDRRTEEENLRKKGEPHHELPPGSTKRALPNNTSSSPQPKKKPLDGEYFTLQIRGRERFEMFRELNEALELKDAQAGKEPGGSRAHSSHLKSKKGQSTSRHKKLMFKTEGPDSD
# Hepatocyte nuclear factor 4-alpha (Homo sapiens), sequence (P41235 whole entry, looked up, the tested form may be a part): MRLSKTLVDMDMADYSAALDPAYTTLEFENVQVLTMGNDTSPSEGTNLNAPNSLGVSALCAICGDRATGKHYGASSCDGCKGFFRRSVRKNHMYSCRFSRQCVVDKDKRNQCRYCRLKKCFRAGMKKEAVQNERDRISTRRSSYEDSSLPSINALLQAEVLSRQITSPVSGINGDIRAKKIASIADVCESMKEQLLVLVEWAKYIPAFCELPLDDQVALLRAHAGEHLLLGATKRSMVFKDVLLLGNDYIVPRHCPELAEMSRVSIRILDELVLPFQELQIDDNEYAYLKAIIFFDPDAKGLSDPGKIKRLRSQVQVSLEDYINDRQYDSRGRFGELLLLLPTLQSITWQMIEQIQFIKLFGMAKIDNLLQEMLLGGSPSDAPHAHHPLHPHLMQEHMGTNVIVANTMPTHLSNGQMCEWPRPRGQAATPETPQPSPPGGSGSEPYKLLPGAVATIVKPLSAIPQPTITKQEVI
# Nuclear respiratory factor 1 (Homo sapiens), sequence (Q16656 whole entry, looked up, the tested form may be a part): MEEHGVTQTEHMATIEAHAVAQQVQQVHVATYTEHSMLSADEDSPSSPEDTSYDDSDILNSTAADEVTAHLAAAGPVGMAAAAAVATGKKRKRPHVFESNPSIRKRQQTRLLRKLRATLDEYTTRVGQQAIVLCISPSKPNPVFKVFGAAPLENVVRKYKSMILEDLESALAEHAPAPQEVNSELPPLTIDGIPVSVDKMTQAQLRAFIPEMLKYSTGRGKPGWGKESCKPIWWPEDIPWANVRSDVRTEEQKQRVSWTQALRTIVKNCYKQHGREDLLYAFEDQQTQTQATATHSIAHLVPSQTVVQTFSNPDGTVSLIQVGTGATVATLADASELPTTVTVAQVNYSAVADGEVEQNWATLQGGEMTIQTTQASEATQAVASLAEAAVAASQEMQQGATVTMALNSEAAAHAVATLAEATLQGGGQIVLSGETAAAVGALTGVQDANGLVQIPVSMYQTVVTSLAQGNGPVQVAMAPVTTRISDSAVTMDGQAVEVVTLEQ
# Nuclear receptor subfamily 4 group A member 2 (Homo sapiens), sequence (P43354 whole entry, looked up, the tested form may be a part): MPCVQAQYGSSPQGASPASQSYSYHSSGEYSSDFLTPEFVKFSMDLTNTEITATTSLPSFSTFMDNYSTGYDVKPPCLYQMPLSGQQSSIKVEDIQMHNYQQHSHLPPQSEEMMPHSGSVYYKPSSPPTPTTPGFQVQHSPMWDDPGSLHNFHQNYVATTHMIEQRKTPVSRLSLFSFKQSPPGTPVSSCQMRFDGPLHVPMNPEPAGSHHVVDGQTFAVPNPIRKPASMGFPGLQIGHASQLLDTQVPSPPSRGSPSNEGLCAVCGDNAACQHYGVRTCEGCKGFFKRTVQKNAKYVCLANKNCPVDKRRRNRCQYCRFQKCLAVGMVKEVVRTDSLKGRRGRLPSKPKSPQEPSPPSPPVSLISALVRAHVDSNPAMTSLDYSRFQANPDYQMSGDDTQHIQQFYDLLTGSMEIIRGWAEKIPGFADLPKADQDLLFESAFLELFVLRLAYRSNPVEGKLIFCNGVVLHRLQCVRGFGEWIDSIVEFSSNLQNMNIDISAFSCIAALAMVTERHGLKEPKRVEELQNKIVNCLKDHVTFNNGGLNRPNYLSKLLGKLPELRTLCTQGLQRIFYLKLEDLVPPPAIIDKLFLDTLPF
# Myc proto-oncogene protein (Homo sapiens), sequence (P01106 whole entry, looked up): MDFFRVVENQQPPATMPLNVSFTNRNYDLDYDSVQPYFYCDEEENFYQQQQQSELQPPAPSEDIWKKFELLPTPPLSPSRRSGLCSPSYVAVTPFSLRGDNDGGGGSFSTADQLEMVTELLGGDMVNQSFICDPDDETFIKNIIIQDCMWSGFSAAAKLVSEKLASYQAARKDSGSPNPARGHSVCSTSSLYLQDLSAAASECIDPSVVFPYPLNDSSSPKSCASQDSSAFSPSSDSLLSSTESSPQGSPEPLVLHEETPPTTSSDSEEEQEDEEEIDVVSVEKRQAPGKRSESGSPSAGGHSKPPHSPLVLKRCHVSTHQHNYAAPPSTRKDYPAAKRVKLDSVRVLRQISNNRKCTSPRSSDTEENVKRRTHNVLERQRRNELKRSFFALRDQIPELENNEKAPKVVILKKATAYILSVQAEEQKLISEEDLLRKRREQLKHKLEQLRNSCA
# Estrogen-related receptor gamma (Homo sapiens), sequence (P62508 whole entry, looked up, the tested form may be a part): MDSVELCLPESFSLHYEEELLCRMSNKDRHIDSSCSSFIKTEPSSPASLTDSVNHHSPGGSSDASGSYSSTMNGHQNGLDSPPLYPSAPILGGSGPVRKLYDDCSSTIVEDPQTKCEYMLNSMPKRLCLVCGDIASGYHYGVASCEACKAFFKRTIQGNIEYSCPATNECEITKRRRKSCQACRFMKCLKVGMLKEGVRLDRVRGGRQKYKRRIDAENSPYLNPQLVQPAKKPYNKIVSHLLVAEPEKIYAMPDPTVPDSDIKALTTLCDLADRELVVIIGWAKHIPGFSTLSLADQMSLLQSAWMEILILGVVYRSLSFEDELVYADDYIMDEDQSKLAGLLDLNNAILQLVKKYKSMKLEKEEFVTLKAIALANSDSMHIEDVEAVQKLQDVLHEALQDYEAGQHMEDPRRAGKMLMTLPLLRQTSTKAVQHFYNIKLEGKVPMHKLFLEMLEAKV
# Oxysterols receptor LXR-alpha (Homo sapiens), sequence (Q13133 whole entry, looked up, the tested form may be a part): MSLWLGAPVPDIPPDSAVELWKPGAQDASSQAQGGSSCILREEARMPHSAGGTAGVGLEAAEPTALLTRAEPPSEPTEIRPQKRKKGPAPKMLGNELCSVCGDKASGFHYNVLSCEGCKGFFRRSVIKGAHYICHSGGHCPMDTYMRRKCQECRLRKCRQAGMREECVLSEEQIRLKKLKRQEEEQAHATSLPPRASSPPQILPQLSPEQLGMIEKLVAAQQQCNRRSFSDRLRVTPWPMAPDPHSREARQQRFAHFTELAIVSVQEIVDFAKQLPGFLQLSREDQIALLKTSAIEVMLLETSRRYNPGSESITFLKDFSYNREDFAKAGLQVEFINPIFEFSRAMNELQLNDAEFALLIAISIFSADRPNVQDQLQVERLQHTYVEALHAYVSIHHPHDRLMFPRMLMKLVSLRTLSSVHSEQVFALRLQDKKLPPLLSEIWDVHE
# Transcriptional activator Myb (Homo sapiens), sequence (P10242 whole entry, looked up): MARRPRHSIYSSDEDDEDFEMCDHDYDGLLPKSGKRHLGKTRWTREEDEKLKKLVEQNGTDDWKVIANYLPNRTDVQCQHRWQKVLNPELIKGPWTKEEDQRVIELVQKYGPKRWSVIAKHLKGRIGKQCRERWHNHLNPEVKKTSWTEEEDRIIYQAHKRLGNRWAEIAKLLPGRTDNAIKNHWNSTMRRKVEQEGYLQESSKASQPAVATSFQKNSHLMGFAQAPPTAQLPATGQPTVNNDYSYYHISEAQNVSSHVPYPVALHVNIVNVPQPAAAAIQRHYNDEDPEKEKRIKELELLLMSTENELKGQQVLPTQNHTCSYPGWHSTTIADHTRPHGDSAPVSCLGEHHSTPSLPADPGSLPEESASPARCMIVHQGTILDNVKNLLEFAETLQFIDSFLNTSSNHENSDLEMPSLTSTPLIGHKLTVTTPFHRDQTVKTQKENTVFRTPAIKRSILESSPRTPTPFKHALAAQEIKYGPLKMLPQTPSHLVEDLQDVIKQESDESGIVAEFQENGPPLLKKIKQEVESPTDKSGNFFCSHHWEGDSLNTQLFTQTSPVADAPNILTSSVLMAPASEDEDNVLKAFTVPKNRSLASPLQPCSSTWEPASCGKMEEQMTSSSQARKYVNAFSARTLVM
compound,measurement,setting,value
N#CCCCC(C#N)CCC#N (stereo not drawn),outcome,[1],inactive
same,outcome,[2],inactive
same,outcome,[3],inactive
same,outcome,[4],inactive
same,outcome,[5],inactive
same,outcome,[6],inactive
same,outcome,[7],inactive
same,outcome,[8],inactive
same,outcome,[9],inactive
same,outcome,[10],inactive
same,outcome,[11],inactive
same,outcome,[12],inactive
same,outcome,[13],inactive
O=C1CCC(=O)N1,outcome,[1],inactive
same,outcome,[14],inactive
same,outcome,[15],inactive
same,outcome,[2],inactive
same,outcome,[16],inactive
same,outcome,[6],inactive
same,outcome,[7],inactive
same,outcome,[8],inactive
same,outcome,[9],inactive
same,outcome,[10],inactive
same,outcome,[11],inactive
same,outcome,[12],inactive
same,outcome,[13],inactive
ClCCOCCOCCCl,outcome,[1],inactive
same,outcome,[3],inactive
same,outcome,[17],inactive
same,outcome,[5],inactive
same,outcome,[6],inactive
same,outcome,[7],inactive
same,outcome,[8],inactive
same,outcome,[9],inactive
same,AC50,[11],54.7 µM (active)
same,outcome,[12],inactive
same,outcome,[13],inactive
C1COCO1,outcome,[1],inactive
same,outcome,[2],inactive
same,outcome,[3],inactive
same,outcome,[16],inactive
same,outcome,[6],inactive
same,outcome,[7],inactive
same,outcome,[8],inactive
same,outcome,[9],inactive
same,outcome,[10],inactive
same,outcome,[11],inactive
same,outcome,[12],inactive
O=C(O)c1cc2ccccc2cc1O,outcome,[1],inactive
same,outcome,[2],inactive
same,outcome,[3],inactive
same,outcome,[17],inactive
same,outcome,[4],inactive
same,outcome,[16],inactive
same,outcome,[5],inactive
same,outcome,[6],inactive
same,outcome,[7],inactive
same,outcome,[8],inactive
same,outcome,[9],inactive
same,outcome,[10],inactive
same,outcome,[11],inactive
same,outcome,[12],inactive
CCOCC(C)O (stereo not drawn),outcome,[1],inactive
same,outcome,[2],inactive
same,outcome,[3],inactive
same,outcome,[17],inactive
same,outcome,[16],inactive
same,outcome,[5],inactive
same,outcome,[6],inactive
same,outcome,[7],inactive
same,outcome,[8],inactive
same,outcome,[9],inactive
same,outcome,[11],inactive
same,outcome,[12],inactive
C[C@]12CC[C@@H]3c4ccc(O)cc4CC[C@H]3[C@@H]1CC[C@@H]2O,outcome,[1],inactive
same,outcome,[14],inactive
same,outcome,[2],inactive
same,outcome,[3],inactive
same,outcome,[4],inactive
same,outcome,[16],inactive
same,outcome,[6],inactive
same,outcome,[7],inactive
same,AC50,[8],146 µM (active)
same,outcome,[8],inactive
same,outcome,[9],inactive
same,outcome,[11],inactive
same,outcome,[12],inactive
same,AC50,[13],19.8 µM (active) and 21.3 µM (active) and 12.8 µM (active)
same,outcome,[13],inactive
same,AC50,[18],11.9 µM (active)
same,outcome,[19],inactive
O=C(O)CS,outcome,[1],inactive
same,outcome,[14],inactive
same,outcome,[17],inactive
same,outcome,[4],inactive
same,outcome,[5],inactive
same,outcome,[6],inactive
same,outcome,[7],inactive
same,outcome,[8],inactive
same,outcome,[9],inactive
same,outcome,[10],inactive
same,outcome,[11],inactive
same,outcome,[12],inactive
CN(C)c1ccc(C=O)cc1,outcome,[1],inactive
same,outcome,[14],inactive
same,outcome,[15],inactive
same,outcome,[3],inactive
same,outcome,[17],inactive
same,outcome,[4],inactive
same,outcome,[16],inactive
same,outcome,[7],inactive
same,outcome,[8],inactive
same,outcome,[9],inactive
same,outcome,[10],inactive
same,outcome,[11],inactive
same,outcome,[12],inactive
same,outcome,[13],inactive
O=C1CCCCCCCCCCCC(=O)OCCO1,outcome,[1],inactive
same,outcome,[14],inactive
same,outcome,[3],inactive
same,outcome,[17],inactive
same,outcome,[16],inactive
same,outcome,[5],inactive
same,outcome,[7],inactive
same,outcome,[8],inactive
same,outcome,[9],inactive
same,outcome,[11],inactive
same,outcome,[12],inactive

# Source: PubChem BioAssay (EPA / NIEHS)
